The test system of test [1] is Human papillomavirus type 1a protein E7 (residues 44-93). Put plainly: small molecules binding HPV E7 44-93 – biochemical, small-molecule microarray, residues 44-93, 635 nm fluorescence, primary screen (AID 1108).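 Note: E7 fragment applied at 1 µg/mL in TBST for 1 h at 4 C; score combines spot fluorescence with its signal to noise ratio.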 The conditions noted are these: fluorescence 635 nm, higher = more signal.
The nature of test [2]: hepatitis C replication reporter changes, two-sided – Huh7 cells, luciferase reporter, HCV replication inhibitor project, primary screen (AID 1109).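 Note: huh7 hepatoma cells harbouring a luciferase neomycin HCV replicon reporter; luciferase luminescence as measure of HCV replicon replication; test concentration not given here.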 The conditions noted are these: Huh7 HCV replicon luciferase reporter, 48 h; higher = more signal.
Test [3] deals with Left-right determination factor 2 (Homo sapiens) (UniProt O00292). Description: small molecules binding LEFTY2 protein – biochemical, small-molecule microarray, 635 nm fluorescence scan, primary screen (AID 1110). The note with it: higher = more signal.
Test [4] concerns the target Calmodulin-1 (Homo sapiens) (UniProt P0DP23). Put plainly: small molecules binding calmodulin-1 with EGTA – biochemical, small-molecule microarray, Cy5-labelled CALM1, profiling panel (AID 1111).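 Note: labelled calmodulin applied in Tris saline Tween buffer holding calcium plus EGTA and DTT.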 The conditions noted are these: Cy5-CALM1 binding fluorescence, higher = more signal.
Test [5] has the same target. Put plainly: small molecules binding Ca-loaded calmodulin-1 – biochemical, small-molecule microarray, Cy5-labelled CALM1, plus calcium, artefact control for SMM control-protein annotation, profiling panel (AID 1112).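 Note: score merges spot fluorescence with signal to noise from triplicate slides.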 The note with it: Cy5-CALM1 binding fluorescence, higher = more signal.
Test [6] is described as follows: probe aWnt5a binding to arrayed compounds – biochemical, biotinylated probe, 635/667 nm fluorescence, primary screen (AID 1113).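 Note: score merges 667 nm fluorescence intensity with signal-to-noise per printed feature.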 The note with it: small-molecule microarray, higher = more signal.
The nature of test [7]: probe aShh binding to arrayed compounds – biochemical, biotinylated probe, 635/667 nm fluorescence, primary screen (AID 1114).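 Note: probe is biotin-labelled aShh protein from a stem cell growth factor screen; measures binding of labelled protein to compounds printed on the slide; score merges feature fluorescence at 667 nm with signal-to-noise.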 The note with it: small-molecule microarray, higher = more signal.
The nature of test [8]: probe aNog binding to arrayed compounds – biochemical, biotinylated probe, 635/667 nm fluorescence, primary screen (AID 1115).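 Note: probe is biotinylated aNog protein used at 0.15 µg/mL for 1 h at 4 C; z-score combines 667 nm fluorescence of each spot with its signal to noise.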 The conditions noted are these: small-molecule microarray, higher = more signal.
In test [9] the target is Torsin-1A-interacting protein 1 (Homo sapiens) (UniProt Q5JTV8). Description: compound microarray binding of lysate hLAP1 – cell lysate, small-molecule microarray, COS7 lysate, 635/667 nm fluorescence, primary screen (AID 1116). The note with it: 635 nm fluorescence, higher = more signal.
Test [10] addresses Alpha-bungarotoxin (Bungarus multicinctus) (UniProt P60615). Put plainly: compounds binding labelled alpha-BTX control protein – biochemical, small-molecule microarray, Alexa647 label, 635/667 nm fluorescence, artefact control for SMM control protein annotation, profiling panel (AID 1117). The conditions noted are these: alpha-BTX-A647 binding fluorescence, higher = more signal.

Chain of Left-right determination factor 2 (Homo sapiens) (O00292 whole entry, looked up): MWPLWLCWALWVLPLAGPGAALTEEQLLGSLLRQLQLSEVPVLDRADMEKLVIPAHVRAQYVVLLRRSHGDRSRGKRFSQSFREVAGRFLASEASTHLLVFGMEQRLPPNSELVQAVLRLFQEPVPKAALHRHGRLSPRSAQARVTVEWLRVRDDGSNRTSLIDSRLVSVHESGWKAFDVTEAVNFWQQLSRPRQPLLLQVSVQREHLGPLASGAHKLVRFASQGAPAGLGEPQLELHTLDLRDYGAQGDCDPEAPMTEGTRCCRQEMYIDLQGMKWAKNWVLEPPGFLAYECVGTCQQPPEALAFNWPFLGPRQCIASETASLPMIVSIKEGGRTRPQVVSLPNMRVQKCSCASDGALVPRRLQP
Chain of Torsin-1A-interacting protein 1 (Homo sapiens) (Q5JTV8 whole entry, looked up): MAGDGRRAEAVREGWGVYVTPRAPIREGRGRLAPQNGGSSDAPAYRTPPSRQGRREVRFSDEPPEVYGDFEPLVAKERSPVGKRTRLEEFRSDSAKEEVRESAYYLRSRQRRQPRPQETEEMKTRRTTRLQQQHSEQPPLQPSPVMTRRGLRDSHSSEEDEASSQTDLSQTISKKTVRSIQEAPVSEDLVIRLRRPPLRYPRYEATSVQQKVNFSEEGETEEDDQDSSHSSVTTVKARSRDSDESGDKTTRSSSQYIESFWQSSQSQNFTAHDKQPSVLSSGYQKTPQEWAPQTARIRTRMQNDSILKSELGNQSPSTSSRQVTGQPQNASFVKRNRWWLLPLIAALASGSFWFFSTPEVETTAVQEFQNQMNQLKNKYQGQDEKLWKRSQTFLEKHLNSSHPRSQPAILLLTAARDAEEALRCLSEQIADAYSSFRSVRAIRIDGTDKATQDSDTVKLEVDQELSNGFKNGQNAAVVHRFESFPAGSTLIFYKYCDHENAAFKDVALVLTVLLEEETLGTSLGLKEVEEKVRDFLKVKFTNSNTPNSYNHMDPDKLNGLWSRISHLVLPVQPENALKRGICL
Chain of Alpha-bungarotoxin (Bungarus multicinctus) (P60615 whole entry, looked up): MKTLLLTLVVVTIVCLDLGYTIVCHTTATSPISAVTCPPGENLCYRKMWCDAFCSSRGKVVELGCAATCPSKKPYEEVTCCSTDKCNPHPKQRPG

For the compound `CC(C)=CCCC(C)=CCON=C1C[C@@H](O)[C@@H](O)[C@@H]2[C@@H]3C(=O)N(c4cccc(Oc5ccccc5)c4)C(=O)[C@@H]3CC[C@@H]12`, the composite z-score in test [1] was 1.21; in test [3] it was 0.353; in test [4], 0.33; in [5], -0.126; in test [6], -0.13; in [7], -0.0064. Besides, the composite z-score was -0.287 in [8], 0.444 in [9] and 0.305 in test [10]. The z-score in test [2] is -1.36.

Take `CC(C)CON=C1C[C@@H](O)[C@@H](O)[C@@H]2[C@@H]3C(=O)N(C4CCCCC4)C(=O)[C@@H]3CC[C@H]12`: the composite z-score in test [1] is 1.2; in test [3], 0.999; in test [4] it was 1.27; in test [5] it was -0.0361; in test [6], -0.0731; in [7], -0.16. Further, the results for the composite z-score in [8], in [9] and in test [10] were 0.447, 0.792 and 1.13, respectively. In test [2], this compound had a z-score of 0.0073.

As to `COc1ccc(COC(=O)NN=C2C[C@@H](O)[C@@H](O)[C@@H]3[C@@H]4C(=O)N(c5cccc(Oc6ccccc6)c5)C(=O)[C@@H]4CC[C@@H]23)cc1`, the composite z-score in [1] is -0.203; in [3] it was -0.0421; in [4] it was -0.338; in test [5] it was 0.0996; in test [6], -0.0165; in test [7] it was -0.117. Further, the composite z-score in test [8] was -0.0641; in test [9], 0.326; in test [10], 0.487. This compound came in with a z-score in [2] of -1.98.

On to `CO[C@H]1COC(=O)CC=C[C@@H](C)[C@H](OC)COC(=O)[C@@H]2CCCN2C(=O)CC=C[C@@H]1C`, for which the composite z-score in test [1] was -0.298; in test [3], 1.32; in test [4], -1.02; in test [5], -1.82; in test [6], -0.0819; in test [7], -0.138. The results for the composite z-score in [8], in test [9] and in [10] were -0.748, 0.159 and -0.41, respectively. The compound also registered a z-score in test [2] of 0.443.

As for `COc1cccc([C@H]2Oc3ccc(OC)cc3C(=NOC[C@@H](O)COCc3ccco3)[C@@H]2O)c1`, the composite z-score in test [1] is -0.593; in test [3] it was -0.159; in [4] it was -2.33; in test [5], -2.08; in test [6], -0.278; in [7], -0.372. Moreover, the composite z-score in test [8] is -0.539; in [9] it was -0.889; in test [10] it was -0.799. Moreover, the z-score in test [2] is -1.04.

Turning to `O=C1[C@H]2[C@H]3[C@H](O)[C@H](O)CC(=NOC[C@@H](O)COCc4ccco4)[C@H]3CC[C@H]2C(=O)N1C[C@@H]1CCCO1`, the composite z-score in [1] was -0.317; in [3], 1.19; in [4], -0.428; in test [5], -1.53; in test [6] it was -0.0037; in [7], 0.0899. Also, the figures for the composite z-score in test [8], in test [9] and in [10] were -0.158, 0.583 and 0.349, respectively. The compound also had a z-score in [2] of -0.205.

On to `CO[C@H]1COC(=O)[C@@H]2CCCN2C(=O)CC=C[C@@H](C)[C@H](OC)COC(=O)[C@@H](OCc2ccccc2)C=C[C@@H]1C`, for which the composite z-score was -0.556 in test [1]; 1.04 in test [3]; -0.584 in test [4]; -1.15 in test [5]; -0.0882 in test [6]; -0.2 in test [7]. The composite z-score in [8] was -0.408; in test [9], 0.0642; in [10] it was -0.178. Further, the z-score in test [2] was -0.389.

Regarding `CCC=CCCC(OC(=O)c1ccc(Br)cc1)C1=CCCCC1=O` (stereo not given), the composite z-score in test [1] was 1.17; in test [3], 0.664; in [4], -1.06; in [5], -1.54; in [6], -0.0512; in [7] it was -0.124. The figures for the composite z-score in [8], in test [9] and in test [10] were -0.198, 0.221 and 0.654, respectively. In test [2], this compound yielded a z-score of -2.38.

Take `CC(CCN1CCCc2nc(C)c(C)cc21)=NO[C@@H](C)c1cc(-c2c(C)cc(C)cc2C)no1`: the composite z-score was 0.788 in [1]; 0.231 in test [3]; 0.446 in test [4]; -0.17 in test [5]; -0.101 in test [6]; 0.0952 in test [7]. Besides, the composite z-score in test [8] stood at 0.173; in test [9] it was 0.601; in test [10], 0.494. This compound also gave a z-score in test [2] of -0.414.

Take `CC[C@@H](c1ccccc1)n1c(=O)n2n(c1=O)[C@H]1[C@H](O)[C@@H]3O[C@@H]3C(=NOC[C@@H](O)COCc3ccco3)[C@H]1CC2`: the composite z-score in [1] is -0.629; in test [3] it was 0.0632; in [4], -1.26; in test [5] it was -1.51; in test [6], -0.145; in test [7], -0.276. The composite z-score in [8] was 0.618; in test [9] it was -0.298; in [10] it was -0.201. In test [2], the z-score is -2.55.

For `C=CC[C@@H]1C=C[C@H](ON=C[C@@H](C)[C@H](OCc2ccccc2)C(C)C)[C@@H](CO)O1`, the composite z-score was 0.0248 in [1]; -0.0977 in test [3]; -1.07 in test [4]; -0.0781 in [5]; -0.101 in test [6]; -0.186 in test [7]. Further, the values for the composite z-score in [8], in [9] and in [10] were -0.4, -0.159 and -0.901, respectively. This compound also showed a z-score in [2] of -2.12.

Take `CC(C)CCN1CCc2nc(COc3ccccc3)c3c(c2C1)CO[C@@H](C)C3`: the composite z-score is 0.25 in test [1]; 0.0637 in [3]; 0.683 in test [4]; 0.0677 in test [5]; -0.118 in test [6]; 0.0796 in test [7]. The values for the composite z-score in test [8], in test [9] and in test [10] were 0.15, 0.686 and 0.221, respectively. Moreover, the z-score in [2] is 0.911.

For `COc1cccc([C@H]2Oc3ccc(OC)cc3C(=NOC[C@@H](O)[C@H]3O[C@@H]4OC(C)(C)O[C@@H]4[C@H]3O)[C@@H]2O)c1`, the composite z-score in [1] is 0.0743; in test [3], 0.583; in [4], -0.284; in test [5] it was -0.273; in [6], -0.139; in test [7], -0.304. Further, the composite z-score in test [8] was -0.409; in [9], 0.64; in test [10] it was -0.106. The compound also returned a z-score in test [2] of 4.33.
